The values that follow come from paper PMC5540273 (PLoS ONE, 2017).

Common to all, as to settings: concentration: 1 μM, replicates: in singlicate; n = 1
Test [1] has as its system PRKCD.
In test [2] the test system is PRKCE.
Test [3] deals with PRKCH.
The subject of test [4] is PRKCI.
Test [5] relates to PRKCQ.
The subject of test [6] is PRKD1.
Test [7] has as its system PRKD2.
Test [8] relates to PRKD3.
In test [9] the test system is PRKG1.
Test [10] concerns PRKG2.
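Further: KINOMEscan kinase panel screen.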

In the case of `Cn1ccc2ncnc(Oc3ccc(NC(=O)Nc4cccnc4)c(Cl)c3)c21`, the “%Inh” value in test [1] stood at 13%; in test [2] it was 0%; in test [3], 6%; in test [4], 0%; in [5], 28%; in [6], 0%. In addition, the “%Inh” value in test [7] stood at 8%; in test [8], 0%; in test [9] it was 0%; in [10], 0%.

Take `CSc1ccc(NC2=C(c3ccccc3Cl)C(=O)NC2=O)cc1` [SB-342411]: the “%Inh” value in test [1] was 26%; in test [2] it was 0%; in test [3], 7%; in test [4], 0%; in test [5] it was 0%; in test [6], 5%. Besides, the “%Inh” value stood at 2% in [7], 28% in test [8], 0% in test [9] and 13% in test [10].

As for `Cl.c1ccc(Cn2ccc3cc(Nc4ncnc5ccccc45)ccc32)cc1` [GW275568], the “%Inh” value in [1] is 0%; in test [2], 8%; in test [3], 0%; in test [4], 31%; in [5], 11%; in test [6], 0%. Moreover, the “%Inh” value is recorded as 18% in test [7], 13% in test [8], 0% in test [9] and 28% in test [10].

On to `Nc1nccc2scc(-c3ccc4c(c3)CCN4C(=O)Cc3cc(F)ccc3F)c12` [GSK2587663], for which the “%Inh” value was determined as 0% in [1]; 0% in test [2]; 16% in test [3]; 1% in test [4]; 24% in test [5]; 0% in test [6]. Besides, the “%Inh” value in [7] was 18%; in test [8] it was 16%; in test [9], 9%; in test [10], 2%.

For `Fc1ccc(Nc2nccc(-c3c(-c4ccc(Cl)cc4)nn4ncccc34)n2)cc1F` [GW829058], the “%Inh” value stood at 0% in [1]; 18% in test [2]; 0% in [3]; 22% in test [4]; 0% in test [5]; 0% in [6]. The “%Inh” value in [7] was 0%; in [8] it was 9%; in [9], 3%; in test [10], 17%.

For `Fc1cccc(COc2ccc(Nc3ncnc4cc[nH]c34)cc2Cl)c1`, the “%Inh” value in [1] is recorded as 14%; in test [2], 0%; in test [3] it was 0%; in test [4] it was 12%; in [5], 10%; in [6] it was 0%. The “%Inh” value is 25% in test [7], 0% in [8], 2% in test [9] and 13% in [10].

In the case of `COc1ccc(NC(=O)Nc2ccc(C)c(-c3ccc(C(=O)Nc4ccncc4)cc3)c2)cc1` [GSK1398475], the “%Inh” value in test [1] worked out at 0%; in test [2] it was 3%; in [3], 0%; in test [4] it was 0%; in test [5] it was 0%; in test [6], 0%. Moreover, the “%Inh” value is 11% in test [7], 5% in test [8], 0% in [9] and 0% in test [10].

For the compound `CS(=O)(=O)CCNCc1nc(-c2ccc3ncnc(Nc4ccc(OCc5cccc(F)c5)c(Cl)c4)c3c2)cs1.Cl` [GW583340], the “%Inh” value in [1] is 0%; in [2] it was 0%; in [3] it was 0%; in [4], 13%; in test [5], 0%; in test [6], 0%. Further, the “%Inh” value was found to be 2% in [7], 3% in [8], 0% in [9] and 0% in test [10].

Regarding `CCC(CC)(CC)n1cnc2c(N)ncnc21` [SKF-97620], the “%Inh” value was 8% in test [1]; 47% in [2]; 20% in [3]; 16% in test [4]; 0% in test [5]; 0% in test [6]. The “%Inh” value amounted to 8% in test [7], 0% in test [8], 14% in test [9] and 3% in test [10].

In the case of `CS(=O)(=O)CCNCc1ccc(-c2ccc3ncnc(Nc4ccc(OCc5ccccc5)c(Cl)c4)c3c2)o1.Cl` [GW574783], the “%Inh” value was 0% in [1]; 10% in test [2]; 27% in test [3]; 13% in test [4]; 20% in test [5]; 4% in test [6]. Moreover, the “%Inh” value in [7] came out at 12%; in test [8] it was 0%; in test [9] it was 0%; in test [10] it was 0%.

In the case of `CCc1nc(-c2cccc(N(C)S(=O)(=O)c3ccccc3)c2)c(-c2ccnc(Nc3ccc(N4CCN(C(C)=O)CC4)nc3)n2)s1` [GSK1645895], the “%Inh” value worked out at 0% in test [1]; 0% in test [2]; 0% in [3]; 0% in [4]; 15% in test [5]; 3% in test [6]. Further, the “%Inh” value in test [7] is given as 12%; in [8], 9%; in test [9], 0%; in test [10] it was 0%.

For `CSc1nn2c(=O)cc(N3CCOCC3)nc2n1Cc1cccc(Cl)c1Cl` [GSK2347225], the “%Inh” value in test [1] is listed as 5%; in [2], 6%; in [3], 23%; in test [4], 27%; in test [5] it was 0%; in test [6] it was 0%. Moreover, the “%Inh” value turned out to be 8% in test [7], 0% in [8], 25% in [9] and 0% in [10].

Turning to `c1ccc(-c2ccc3c(-c4ccnc(Nc5ccc6c(c5)OCCO6)n4)cnn3n2)cc1` [GW818941], the “%Inh” value in test [1] came out at 1%; in test [2] it was 0%; in [3] it was 9%; in test [4], 9%; in test [5] it was 37%; in [6] it was 0%. The “%Inh” value in [7] was determined as 18%; in [8] it was 16%; in test [9] it was 42%; in [10] it was 0%.

Take `O=C(NCCCN1CCCC1=O)c1cnc(NCc2cc(Cl)ccc2Cl)nc1NC1CCNCC1`: the “%Inh” value in test [1] is recorded as 13%; in test [2], 40%; in [3] it was 0%; in test [4], 0%; in [5] it was 0%; in test [6] it was 3%. The “%Inh” value is on record as 0% in test [7], 29% in test [8], 0% in test [9] and 0% in test [10].

Turning to `Cc1ccc(C)c(NC(=O)NCCNc2ccnc(Nc3ccc(F)cc3)n2)c1` [GSK1379878], the “%Inh” value turned out to be 0% in test [1]; 0% in [2]; 0% in test [3]; 0% in test [4]; 0% in test [5]; 1% in test [6]. Also, the “%Inh” value in [7], in test [8], in test [9] and in [10] was 0% each time.

Consider `Cc1ccc(NC(=O)c2cccc(C#N)c2)cc1-c1ccc(C(=O)Nc2ccncc2)cc1` [GSK1398463], for which the “%Inh” value in test [1] is 7%; in [2] it was 5%; in test [3], 27%; in [4], 0%; in [5] it was 0%; in [6], 0%. Besides, the “%Inh” value in [7] is 12%; in [8], 31%; in test [9] it was 2%; in test [10] it was 0%.

On to `CCn1c(-c2ccncc2)nc2cnccc21` [SB-735216], for which the “%Inh” value in [1] is on record as 0%; in test [2], 37%; in test [3], 12%; in [4], 46%; in test [5], 8%; in [6], 0%. Moreover, the “%Inh” value in test [7] turned out to be 4%; in [8] it was 0%; in test [9], 2%; in test [10] it was 8%.

With `COc1cc2c(Nc3cccc(NC(=O)c4ccccc4)c3)ncnc2cc1OCCCN1CCOCC1` [GSK223810], the “%Inh” value was determined as 18% in test [1]; 13% in test [2]; 10% in test [3]; 8% in [4]; 22% in [5]; 2% in [6]. Moreover, the “%Inh” value was determined as 4% in test [7], 5% in test [8], 8% in test [9] and 0% in test [10].

On to `O=C(c1ccc(-c2cc(-c3c[nH]nc3-c3ccccn3)ccn2)cc1)N1CCCC1` [GW792479], for which the “%Inh” value amounted to 12% in test [1]; 0% in test [2]; 0% in test [3]; 100% in [4]; 0% in test [5]; 0% in test [6]. Also, the “%Inh” value is listed as 0% in test [7], 0% in [8], 13% in test [9] and 0% in test [10].

As to `Clc1ccc(-c2cc(-c3c[nH]nc3-c3ccccn3)ccn2)cc1` [GW681251], the “%Inh” value in [1] is reported as 0%; in test [2] it was 26%; in test [3] it was 4%; in test [4], 0%; in test [5], 0%; in test [6], 56%. Moreover, the “%Inh” value amounted to 31% in [7], 25% in [8], 0% in [9] and 10% in test [10].

For the compound `COc1ccc(NC(=O)c2ccc(-c3cc(-c4nnc(C)o4)ccc3C)cc2)cc1` [GW595885], the “%Inh” value in test [1] amounted to 0%; in [2] it was 4%; in [3], 8%; in test [4], 0%; in test [5] it was 9%; in test [6], 2%. Moreover, the “%Inh” value in test [7] was 0%; in [8], 0%; in test [9], 4%; in [10] it was 0%.
